Sampled rows, rich in hits. Any-hit rate of the full collection: about 2.8%.
KLK7 zymogen act = proKLK7 zymogen activators, primary screen, biochemical, fluorescence intensity. Kallikrein-7 (Homo sapiens), P49862. purified proKLK7, EDANS-DABCYL substrate fluorescence; 100% is mature enzyme control, 0% vehicle. activation, % at 7 µM. hit rate 0.9% among 370,000. AID 652039, 2013;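 active = activation above the mean of all tested compounds plus 3 SD, computed per campaign excluding outliers beyond control limits, cut at about 13% in these data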
Target sequence (P49862 whole entry, looked up): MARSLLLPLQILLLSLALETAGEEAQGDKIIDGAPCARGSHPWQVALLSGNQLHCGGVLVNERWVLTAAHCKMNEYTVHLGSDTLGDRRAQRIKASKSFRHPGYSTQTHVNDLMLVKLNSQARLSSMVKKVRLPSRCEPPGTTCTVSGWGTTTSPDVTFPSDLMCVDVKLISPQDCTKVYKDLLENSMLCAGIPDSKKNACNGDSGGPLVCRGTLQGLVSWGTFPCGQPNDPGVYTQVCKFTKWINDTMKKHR
MsrA inh = bovine MsrA enzyme inhibitors, primary screen, biochemical, absorbance, HTS; Methionine sulfoxide reductase A (Bos taurus); purified bovine MsrA, absorbance read-out; inhibition, % at 15.5 µM; hit rate 0.75% among 360,000;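 note: 0% = vehicle wells with enzyme and 100% = reference inhibitor wells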
SMARCA2 act = SMARCA2 (BRM) function activators, primary screen, cell-based, luminescence, high throughput; MG213 cells, MMTV-luciferase reporter, dexamethasone, overnight; activation, % at 9.1 µM; hit rate 1% among 370,000; AID 652017, 2013; in the data active = activation above about 7.8%;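 note: 0% = vehicle wells and 100% = reference activator wells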
MsrA act = bovine MsrA enzyme activators, primary screen, biochemical, absorbance, HTS. Methionine sulfoxide reductase A (Bos taurus). purified bovine MsrA, absorbance read-out. activation, % at 10.6 µM. hit rate 0.3% among 360,000. AID 602163, 2012; in the data active = activation above about 7.5%;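 note: 0% = vehicle and 100% = reference activator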
MsrA conf = bovine MsrA inhibitors, retest, confirmation, biochemical, absorbance, HTS | shares compounds with MsrA inh | purified bovine MsrA, absorbance read-out | inhibition, % at 15.5 µM | hit rate 41% among 2,300;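 note: coupled to thioredoxin reductase with NADPH and selenocystamine and DMSO as substrate; 0% = vehicle only and 100% = full effect of reference inhibitor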
* marks the source's active call; other numbers are inactive results; . = no result given. Cut-off read from the data, not from the text of the source, unless noted: active = inhibition above about 4.5%; inactive = the rest.

SMILES	KLK7 zymogen act	MsrA inh	SMARCA2 act	MsrA act	MsrA conf
NC(=O)c1ccsc1NC(=O)COC(=O)/C=C/c1ccccc1	0	1	-1	-3	.
O=c1c2cc3cccnc3nc2ncn1CCc1c[nH]c2ccccc12	-6	.	-6	.	.
Cc1ccc2nc3n(c(=O)c2c1)-c1ccccc1C(=O)NC3Cc1ccc(O)cc1 (configuration not stated)	0	1	-1	.	.
CCc1n[nH]c(=S)n1/N=C/c1cc(Br)c(OC)cc1OC	0	16*	-1	-5	10*
COc1ccc(/C=N/NC(=O)c2ccc(COc3cccc4cccnc34)cc2)cc1OC	-1	4.9*	-1	-3	2
O=C(N/N=C/c1c(O)n(-c2ccccc2Cl)c(=O)c2ccccc12)C1COc2ccccc2O1 (configuration not stated)	.	.	.	-5	.
COCCn1c(C)cc(C(=O)COc2nc3ccccc3nc2C)c1C	1	4.8*	-4	-12	2
Cc1ccc(C)n1-n1cnc2scc(-c3cccs3)c2c1=O	0	5.5*	2	-2	2
CC1=CC(=C(C#N)C#N)C=C(C)N1CCN1CCNCC1	-4	6.5*	-2	-6	7.9*
CCOC(=O)c1sc(/N=C/c2ccc(O)cc2O)cc1C	-2	5.3*	0	-11	2
CC(C)(CO)Nc1ccc([N+](=O)[O-])cc1[N+](=O)[O-]	0	5.3*	0	3	4
CC(C)[C@H](NS(=O)(=O)c1ccc(F)cc1F)C(=O)N1CCC[C@H]1C(=O)NCc1ccccc1	0	0	-3	.	.
O=C(COc1ccccc1)Nc1ccc2oc(=O)ccc2c1	3	-1	0	-2	.
O=C(NCc1ccco1)/C(=C/C=C/c1ccccc1)NC(=O)c1ccco1	0	4.9*	0	-6	3
Cc1cscc1-c1ccc(C(=O)Nc2c(C)cccc2C)o1	0	1	-4	-2	.
CC(C)C[C@H]1CN([C@@H](CC(C)C)CN2CCCC2CN2C(=S)NC[C@@H]2Cc2ccccc2)C(=S)N1CCc1ccccc1 (some centres not stated)	1	0	-3	-4	.
COC(=O)c1ccc2nc(-c3ccc(OC)c(OC)c3)c(Cc3ccccc3C(F)(F)F)n2c1	0	0	-2	.	.
COC(=O)[C@]12C[C@H](CC(=O)N3CCC(c4ccccc4)CC3)C(=O)N(CCC3=CCCCC3)C1=C[C@H](COCc1ccccc1)O[C@@H]2C	1	0	1	.	.
O=C(N/N=C/C=C/c1ccccc1)c1cccnc1	0	5.3*	-2	-3	4.9*
O=C(CC1S/C(=N/N=C/c2ccco2)NC1=O)Nc1ccccc1 (configuration not stated)	0	5.3*	-3	-3	5.3*
Cc1ccc(C)n1-n1c(C)nc2scc(-c3ccccc3)c2c1=O	0	27*	-2	-4	26*
CC(C)Cn1cnc2c(Sc3c([N+](=O)[O-])ncn3C)nc(N)nc21	-1	7.7*	-3	-2	4
COC(=O)CN(c1nc(C)c(Br)c(OC)n1)S(=O)(=O)c1ccccc1	0	13*	-2	-3	12*
Cc1ccc(/C=C2\SC(N3CCCCC3)=NC2=O)cc1	0	5.0*	6	-4	4.8*
CCOC(=O)c1nnsc1Nc1ccc(C)c(C)c1	0	8.2*	1	0	7.0*
CC(=O)c1ccc(OC2(C)CCN(Cc3ccc4c(c3)OCCO4)C2)cc1 (configuration not stated)	0	1	-2	-4	.
Nc1ccccc1C#Cc1ccccc1	0	1	6	-3	.
O=C(Cn1sc2ccccc2c1=O)Nc1ccc(Br)cc1	0	2	6	3	.
Nc1[nH]c(C(=O)c2ccccc2)c(-c2cccnc2)c1C(=O)NCCc1ccc(Cl)cc1Cl	0	2	0	-3	.

High-throughput results from PubChem.
